The values below come from PubChem BioAssay (NCI).

Each structure is given as a SMILES string. Compounds without any hit were thinned out: in the full panel of roughly 83,000, 20% have a hit.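 Cells were grown in 96-well plates and exposed to the test compound at a single concentration for 48 hours; results are reported as percent growth, with values below 10 considered active.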 Unmarked numbers belong to inactive results. Calls of active or inactive are those of the source.

One assay has as its system TK-10 renal. Description: NCI-60 one-dose screen, 48 h (100 = growth as untreated, 0 = no growth, -100 = all killed). The settings on record: 10 µM unless noted.
For `CC(=O)C1=C(C)NC(NNc2ccccc2)=NC1c1ccc([N+](=O)[O-])cc1` (stereo not drawn), the growth is 109%.

In the case of `COC(=O)c1ccc(NC2=C(Cl)C(=O)C(C)=C(C)C2=O)cc1`, the growth was 112%.

Take `C=C(C=O)[C@@H]1CC[C@]2(C(=O)O)CC[C@]3(C)C(CC[C@@H]4[C@@](C)(CCC#N)[C@H](C(=C)C=O)CC[C@]43C)[C@@H]12` (stereo partly drawn): the growth was 128%.

In the case of `CCOC(=O)C1=C(C)NC(C)=C(C(=O)OC(C)C)C1c1cccc(C#N)c1` (stereo not drawn), the growth is 106%.

For the compound `CC1(C)CC[C@]23CC[C@]4(C)[C@H](CC[C@@H]5[C@@]6(C)CC[C@H](NCO)C(C)(C)[C@@H]6CC[C@]54C)[C@H]2[C@H]1OC3`, the growth was 122%.

For `COc1ccc(C(=NNS(=O)(=O)c2ccc(C)cc2)c2ccccc2)cc1OC`, the growth is 96.6%.

Take `COc1cccc2c1C=CC1(O2)Oc2cccc(OC)c2C=C1C` (stereo not drawn): the growth was 103%.

Consider `Cc1csc(/N=C(N)/N=C(\N)c2cccnc2)n1`, for which the growth is 116%.

Consider `Cc1ccc(/C=N/Nc2nc(Nc3ccccc3)nc(Nc3ccc(S(N)(=O)=O)cc3)n2)cc1`, for which the growth is 94.5%.

As for `CCCC[n+]1ccc(SCC(=O)n2ccc3ccccc32)c2ccccc21`, the growth is 141%.

As to `O=[N+]([O-])c1ccc(NC(=S)NNC(=S)Nc2ccc(Br)cc2)cc1`, the growth is 127%.

As to `CCOP(=O)(OCC)OC[C@]12CCC(C)(C)CC1C1=CC[C@@H]3[C@@]4(C)CCCNC(C)(C)[C@@H]4CC[C@@]3(C)[C@]1(C)CC2` (stereo partly drawn), the growth is 90.4%.

On to `CNC(=O)Nc1ccc(Nc2cc(-c3ccc(-n4cccn4)cc3)[nH]n2)c(C)c1`, for which the growth was 138%.

Turning to `O=C(CCCCCCNC(=O)c1csc(Br)n1)NO`, the growth is -3.87% (active).

Regarding `NS(=O)(=O)c1ccc(Nc2nc(N/N=C/c3ccc4c(c3)OCO4)nc(Nc3ccccc3)n2)cc1`, the growth was 96.6%.

With `CCc1cc2c(cc1Cl)nc1c(=O)[nH]c(=O)nc-1n2CCOCC(C)C`, the growth is 176%.

Turning to `COc1cc(C(=O)c2cc(C(C)=O)c3cccc(C)n23)cc(OC)c1OC`, the growth was 78.6%.

On to `Nc1ncc(-c2ccc3ncnc(NCc4ccccc4)c3c2)cn1`, for which the growth was -7.11% (active).

Regarding `COc1ccc2c(c1)c(-c1nn3cc(-c4ccncc4)nc3s1)cn2C`, the growth is 130%.

The test system of another assay is ACHN renal. The assay is described as above. The settings on record: 10 µM unless noted.
On to `C#C[C@]1(O)CC[C@H]2[C@@H]3CC=C4c5sc(N(C)c6ccccc6)nc5CC[C@]4(C)[C@H]3CC[C@@]21C`, for which the growth is 92.1%.

Take `CC(=O)c1c([Si](C)(C)C)c2cc(C#N)ccn2c1C(=O)c1ccc(Br)cc1`: the growth is 82.1%.

For `O=C(CSc1nc2ccccc2c(=O)n1-c1ccc(Cl)c(Cl)c1)Nc1ccc(S(=O)(=O)Nc2ccc(Cl)nn2)cc1`, the growth was 95.3%.

With `C#CCN(C)CCCOc1ccc(NCc2ccc(/C=C/C(=O)NO)cc2)cc1Cl`, the growth is -41.4% (active).

As for `O=C(NNc1nc2cc(F)cc(F)c2n2cccc12)c1cccnn1`, the growth was 10.3%.

On to `COc1ccc(/C(=N\NC(N)=S)c2ccc(Cl)cc2)cc1OC`, for which the growth is 42.3%.

As to `COc1ccc(-c2c(C(N)=O)c(N)n(Cc3nc4ccccc4[nH]3)c(=O)c2C#N)c(OC)c1`, the growth is 96.2%.

For `Cc1cc(Br)ccc1-n1cc(C#N)c(N)c1C(=O)c1ccc(Br)cc1`, the growth is 97.2%.

In the case of `CN1CCN(Cc2ccc(NC(=O)c3cncc(C#Cc4cnc(N)nc4)c3)cc2C(F)(F)F)CC1`, the growth was 7.78% (active).

`CCOC(=O)c1c(NC(=O)c2ccc(C(F)(F)F)cc2)sc2c3c(ccc12)OCN(C)C3`: the growth was -14.5% (active).

With `O=C1CSC(c2cn(-c3ccccc3)nc2-c2ccc(Cl)cc2)N1c1ccccc1` (stereo not drawn), the growth was 104%.

Take `COc1ccc(-c2c3c(cn2Cc2cccc(OC)c2)-c2oncc2CCC3)cc1`: the growth is 102%.

Consider `C#C[C@]1(O)CC[C@H]2[C@@H]3CC=C4c5sc(Nc6ccc(C)cn6)nc5CC[C@]4(C)[C@H]3CC[C@@]21C`, for which the growth was 17.4%.

As to `CCCCCCOC(=O)c1cc(-c2ccc(F)cc2)nc2ccccc12`, the growth was 100%.

For `CN1CCN(c2ccc(Nc3nc(NCCNS(=O)(=O)c4ccccc4)c4sccc4n3)cc2)CC1`, the growth is 101%.

Take `CN1CCN(Cc2ccc(NC(=O)c3cncc(C#Cc4cnc5ccc(O[C@@H]6CCOC6)nn45)c3)cc2C(F)(F)F)CC1`: the growth is -100% (active).

`CC(C)(C)Nc1nc2c(OCCc3ccccc3)cccn2c1-c1ccc([N+](=O)[O-])cc1`: the growth is 54.4%.

Take `N#Cc1c(-c2cccs2)cc(-c2cnccn2)nc1SCC(=O)N/N=C/c1ccc(Cl)cc1`: the growth is 102%.

For `CN(C)CCCOc1ccc(C(=C(c2ccccc2)C2CCCC2)c2ccc(OCCCN(C)C)cc2)cc1`, the growth was -94.5% (active).

As for `N#Cc1nc(-c2ccc(Cl)cc2)oc1N1CCC(S(=O)(=O)N2CCOCC2)CC1`, the growth was 100%.

`CC(=O)C1=C(C)NC(NNc2ccccc2)=NC1c1ccc([N+](=O)[O-])cc1` (stereo not drawn): the growth was 76%.

As to `COC(=O)c1ccc(NC2=C(Cl)C(=O)C(C)=C(C)C2=O)cc1`, the growth was 63.2%.

Turning to `C=C(C=O)[C@@H]1CC[C@]2(C(=O)O)CC[C@]3(C)C(CC[C@@H]4[C@@](C)(CCC#N)[C@H](C(=C)C=O)CC[C@]43C)[C@@H]12` (stereo partly drawn), the growth was 51.8%.

Consider `CCOC(=O)C1=C(C)NC(C)=C(C(=O)OC(C)C)C1c1cccc(C#N)c1` (stereo not drawn), for which the growth is 96.7%.

Regarding `CC1(C)CC[C@]23CC[C@]4(C)[C@H](CC[C@@H]5[C@@]6(C)CC[C@H](NCO)C(C)(C)[C@@H]6CC[C@]54C)[C@H]2[C@H]1OC3`, the growth was 26.4%.

As to `COc1ccc(C(=NNS(=O)(=O)c2ccc(C)cc2)c2ccccc2)cc1OC`, the growth is 98%.

Consider `COc1cccc2c1C=CC1(O2)Oc2cccc(OC)c2C=C1C` (stereo not drawn), for which the growth was 40.4%.

`Cc1csc(/N=C(N)/N=C(\N)c2cccnc2)n1`: the growth was 78.4%.

`Cc1ccc(/C=N/Nc2nc(Nc3ccccc3)nc(Nc3ccc(S(N)(=O)=O)cc3)n2)cc1`: the growth is 61.2%.

For the compound `CCCC[n+]1ccc(SCC(=O)n2ccc3ccccc32)c2ccccc21`, the growth was 104%.

Turning to `O=[N+]([O-])c1ccc(NC(=S)NNC(=S)Nc2ccc(Br)cc2)cc1`, the growth is 70.8%.

Take `CCOP(=O)(OCC)OC[C@]12CCC(C)(C)CC1C1=CC[C@@H]3[C@@]4(C)CCCNC(C)(C)[C@@H]4CC[C@@]3(C)[C@]1(C)CC2` (stereo partly drawn): the growth is 83.5%.

In the case of `CNC(=O)Nc1ccc(Nc2cc(-c3ccc(-n4cccn4)cc3)[nH]n2)c(C)c1`, the growth was 109%.

Take `O=C(CCCCCCNC(=O)c1csc(Br)n1)NO`: the growth was 13.9%.

Consider `NS(=O)(=O)c1ccc(Nc2nc(N/N=C/c3ccc4c(c3)OCO4)nc(Nc3ccccc3)n2)cc1`, for which the growth was 57.8%.

`CCc1cc2c(cc1Cl)nc1c(=O)[nH]c(=O)nc-1n2CCOCC(C)C`: the growth was 60%.

As to `COc1cc(C(=O)c2cc(C(C)=O)c3cccc(C)n23)cc(OC)c1OC`, the growth was 51.4%.

In the case of `Nc1ncc(-c2ccc3ncnc(NCc4ccccc4)c3c2)cn1`, the growth is 25.2%.

As for `COc1ccc2c(c1)c(-c1nn3cc(-c4ccncc4)nc3s1)cn2C`, the growth is 71.4%.
